Values joined by “and” are separate entries in the source; they are usually repeats but may differ in a detail not shown here. Equal entries are not always repeated. Where two headings read alike, the source gives them in different places.
Key:
Details in all cases: concentration: 1 μM, replicates: in singlicate, n = 1
MAP4K3 = test system: MAP4K3
MAP4K4 = test system: MAP4K4
MAP4K5 = test system: MAP4K5
MAPKAPK2 = test system: MAPKAPK2
MAPKAPK5 = test system: MAPKAPK5
MARK1 = test system: MARK1
MARK2 = test system: MARK2
MARK3 = test system: MARK3
MARK4 = test system: MARK4
MAST1 = test system: MAST1
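Also: KINOMEscan kinase panel screen.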

| Compound | %Inh (MAP4K3) [%] | %Inh (MAP4K4) [%] | %Inh (MAP4K5) [%] | %Inh (MAPKAPK2) [%] | %Inh (MAPKAPK5) [%] | %Inh (MARK1) [%] | %Inh (MARK2) [%] | %Inh (MARK3) [%] | %Inh (MARK4) [%] | %Inh (MAST1) [%] | %Inh (MAP4K3; 1 µM) | %Inh (MAP4K4; 1 µM) | %Inh (MAP4K5; 1 µM) | %Inh (MAPKAPK2; 1 µM) | %Inh (MAPKAPK5; 1 µM) | %Inh (MARK1; 1 µM) | %Inh (MARK2; 1 µM) | %Inh (MARK3; 1 µM) | %Inh (MARK4; 1 µM) | %Inh (MAST1; 1 µM) |
| --- | --- | --- | --- | --- | --- | --- | --- | --- | --- | --- | --- | --- | --- | --- | --- | --- | --- | --- | --- | --- |
| COc1cc(Nc2nccc(N3CCC(NC(=O)c4cccc(NC(C)=O)c4)C3)n2)cc(OC)c1OC (stereo not shown) [GSK1379754] | 2 | 23 | 10 | 0 | 0 | 0 | 0 | 0 | 15 | 0 | – | – | – | – | – | – | – | – | – | – |
| NS(=O)(=O)CCc1cccc(Nc2nccc(-c3c(-c4cccc(NC(=O)c5c(F)cccc5F)c4)nn4ccccc34)n2)c1 [GSK336735] | 65 | 76 | 95.8 | 23 | 0 | 13 | 0 | 6 | 26 | 0 | – | – | – | – | – | – | – | – | – | – |
| CCc1ccnc(/C=C/c2n[nH]c3cc(Sc4ccccc4C(=O)NC)ccc23)c1 | 0 | 0 | 3 | 0 | 0 | 27 | 4 | 3 | 21 | 0 | – | – | – | – | – | – | – | – | – | – |
| Fc1ccc(-c2ncn(CCCN3CCOCC3)c2-c2cccnc2)cc1 [SB-211743] | 11 | 0 | 4 | 0 | 0 | 3 | 5 | 0 | 16 | 0 | – | – | – | – | – | – | – | – | – | – |
| Cn1ccc2ncnc(Oc3ccc(NC(=O)Nc4ccncc4)c(Cl)c3)c21 | 0 | 0 | 0 | 0 | 0 | 0 | 11 | 2 | 0 | 2 | – | – | – | – | – | – | – | – | – | – |
| COC(=O)Nc1nc2cc(Oc3ccc(NC(=O)Nc4cc(F)ccc4F)cc3)ccc2[nH]1.Cl [GW701424] | 0 | 0 | 0 | 13 | 0 | 0 | 0 | 3 | 0 | 5 | – | – | – | – | – | – | – | – | – | – |
| CN(C(=O)c1ccc(-c2cc(-c3c[nH]nc3-c3ccccn3)ccn2)cc1)C1CCOCC1 [GW810083] | 0 | 9 | 0 | 0 | 0 | 9 | 36 | 0 | 30 | 38 | – | – | – | – | – | – | – | – | – | – |
| Cc1cccc(Cn2ccn3c(=O)cc(N4CCOCC4)nc23)c1 [GSK2297542] | 0 | 4 | 0 | 14 | 0 | 7 | 11 | 0 | 10 | 0 | – | – | – | – | – | – | – | – | – | – |
| Cl.Oc1cccc(Nc2ccnc3cc(-c4ccncc4)ccc23)c1 [GW494601] | 0 | 47 | 20 | 0 | 0 | 6 | 0 | 0 | 10 | 51 | – | – | – | – | – | – | – | – | – | – |
| Cl.Cl.Cl.Fc1ccc(-c2ncn(C3CCNCC3)c2-c2ccnc(Nc3ccccc3)n2)cc1 [SB-238039] | – | – | – | – | – | – | – | – | – | – | 41% and 5% | 74% and 60% | 94.1% and 85% | 2% and 33% | 0% and 9% | 13% and 10% | 43% and 42% | 10% and 0% | 27% and 11% | 52% and 37% |
| Nc1nccc(-c2c(-c3ccc(F)cc3)ncn2C2CCN(CC(F)(F)F)CC2)n1 [SB-236560] | 0 | 0 | 0 | 0 | 0 | 0 | 0 | 0 | 4 | 40 | – | – | – | – | – | – | – | – | – | – |
| CC(C)Oc1ccc2c(-c3ccnc(Nc4ccc(N5CCN(C)CC5)cc4)n3)cnn2n1 [GW696155] | 52 | 1 | 0 | 0 | 0 | 50 | 72 | 77 | 59 | 8 | – | – | – | – | – | – | – | – | – | – |
| COc1ccc(CNC(=O)NC2CCN(c3ccnc(Nc4ccc(OC)cc4)n3)C2)cc1 (stereo not shown) [GSK1379727] | 0 | 0 | 0 | 20 | 0 | 0 | 0 | 0 | 0 | 0 | – | – | – | – | – | – | – | – | – | – |
| O=c1cc(N2CCOCC2)nc2n(Cc3cccc(C(F)(F)F)c3)ccn12 [GSK2297543] | 0 | 0 | 0 | 0 | 0 | 1 | 0 | 0 | 12 | 9 | – | – | – | – | – | – | – | – | – | – |
| Cn1cc(-c2ccc3c(c2)CCN3C(=O)Cc2ccccc2Cl)c2c(N)ncnc21 [GSK2608885] | 70 | 58 | 96.3 | 0 | 3 | 16 | 0 | 46 | 19 | 0 | – | – | – | – | – | – | – | – | – | – |
| CCCCCc1nc2c(N)ncnc2n1CCCCC [SKF-97255] | 2 | 0 | 0 | 0 | 0 | 24 | 0 | 20 | 31 | 25 | – | – | – | – | – | – | – | – | – | – |
| Cc1nnc(-c2ccc(C)c(-c3ccc(C(=O)Nc4ccc(NS(C)(=O)=O)cc4)cc3)c2)o1 [GW702865] | 0 | 0 | 0 | 11 | 0 | 0 | 0 | 0 | 10 | 21 | – | – | – | – | – | – | – | – | – | – |

| Compound | %Inh (MAP4K3) [%] | %Inh (MAP4K4) [%] | %Inh (MAP4K5) [%] | %Inh (MAPKAPK2) [%] | %Inh (MAPKAPK5) [%] | %Inh (MARK1) [%] | %Inh (MARK2) [%] | %Inh (MARK3) [%] | %Inh (MARK4) [%] | %Inh (MAST1) [%] | %Inh (MAP4K3; 1 µM) | %Inh (MAP4K4; 1 µM) | %Inh (MAP4K5; 1 µM) | %Inh (MAPKAPK2; 1 µM) | %Inh (MAPKAPK5; 1 µM) | %Inh (MARK1; 1 µM) | %Inh (MARK2; 1 µM) | %Inh (MARK3; 1 µM) | %Inh (MARK4; 1 µM) | %Inh (MAST1; 1 µM) |
| --- | --- | --- | --- | --- | --- | --- | --- | --- | --- | --- | --- | --- | --- | --- | --- | --- | --- | --- | --- | --- |
| Cc1c(Cn2c(C)nn3c(=O)cc(N4CCOC(C)C4)nc23)cccc1C(F)(F)F (stereo not shown) [GSK2344444] | 0 | 18 | 16 | 1 | 0 | 0 | 0 | 0 | 0 | 0 | – | – | – | – | – | – | – | – | – | – |
| Cc1nnc(-c2ccc3ncc(-c4ccc(S(C)=O)cc4)n3c2)o1 (stereo not shown) | 0 | 0 | 0 | 22 | 5 | 0 | 20 | 0 | 0 | 34 | – | – | – | – | – | – | – | – | – | – |
| Fc1ccc(-c2nn3c(OCC(F)(F)F)cccc3c2-c2ccncc2)cc1 [GW514784] | 0 | 0 | 0 | 0 | 0 | 0 | 0 | 0 | 0 | 48 | – | – | – | – | – | – | – | – | – | – |
| CN(C1=C(c2ccccc2)C(=O)NC1=O)c1ccccc1 [SB-334860] | 8 | 16 | 9 | 8 | 0 | 0 | 3 | 0 | 0 | 0 | – | – | – | – | – | – | – | – | – | – |
| N#Cc1ccc(-c2cc(-c3c[nH]nc3-c3ccccn3)ccn2)cc1 [GW693028] | 0 | 46 | 0 | 4 | 0 | 0 | 0 | 0 | 0 | 26 | – | – | – | – | – | – | – | – | – | – |
| COc1ccc(Nc2nccc(N3CCC(NC(=O)Nc4cc(C)ccc4C)C3)n2)cc1 (stereo not shown) [GSK1379741] | 0 | 0 | 0 | 14 | 0 | 0 | 0 | 0 | 0 | 9 | – | – | – | – | – | – | – | – | – | – |
| COc1cc2c(cc1OCCN1CCN(C)CC1)ncc1c3ccc(C#N)cc3[nH]c21 | 12 | 59 | 22 | 0 | 0 | 7 | 29 | 0 | 0 | 97.2 | – | – | – | – | – | – | – | – | – | – |
| O=c1cc(N2CCOCC2)nc2n(Cc3cccc(Cl)c3Cl)c(C3CC3)nn12 [GSK2358994] | 0 | 0 | 0 | 1 | 0 | 0 | 0 | 0 | 4 | 4 | – | – | – | – | – | – | – | – | – | – |
| O=C(Nc1cccc(-c2nn3ncccc3c2-c2ccnc(Nc3cccc(C(F)(F)F)c3)n2)c1)c1c(F)cccc1F [GSK299495] | 0 | 0 | 48 | 35 | 0 | 0 | 0 | 2 | 0 | 0 | – | – | – | – | – | – | – | – | – | – |
| Cc1cccc(-c2nc(-c3ccc(S(C)(=O)=O)cc3)sc2-c2ccncc2)c1 | 0 | 30 | 0 | 1 | 0 | 34 | 0 | 0 | 31 | 31 | – | – | – | – | – | – | – | – | – | – |
| COc1cc2c(cc1OC[C@@H](O)CO)ncc1c3ccc(C#N)cc3[nH]c21 | 20 | 27 | 3 | 0 | 0 | 0 | 10 | 0 | 0 | 62 | – | – | – | – | – | – | – | – | – | – |
| CC(C)(C)n1cnc2c(N)ncnc21 [SKF-97359] | 0 | 0 | 0 | 0 | 0 | 0 | 1 | 21 | 3 | 58 | – | – | – | – | – | – | – | – | – | – |
| C[C@@H](Oc1cc(-n2cnc3ccc(NC(=O)NC(C)(C)C)cc32)sc1C(N)=O)c1ccccc1Cl [GSK346294] | 0 | 2 | 0 | 12 | 0 | 1 | 0 | 0 | 9 | 0 | – | – | – | – | – | – | – | – | – | – |
| COc1ccc(COc2cc(-n3cnc4ccccc43)sc2C(N)=O)cc1 [GSK1024304] | 0 | 2 | 24 | 0 | 0 | 0 | 1 | 5 | 11 | 0 | – | – | – | – | – | – | – | – | – | – |
| O=c1cc(N2CCOCC2)nc2n(Cc3cccc4ccccc34)ccn12 [GSK2333389] | 6 | 15 | 10 | 3 | 0 | 0 | 0 | 22 | 1 | 0 | – | – | – | – | – | – | – | – | – | – |
| O=C1NC(=O)C(N2CCc3ccccc32)=C1c1cccc(Cl)c1 [SB-408010] | 20 | 0 | 0 | 3 | 0 | 4 | 0 | 0 | 0 | 0 | – | – | – | – | – | – | – | – | – | – |
| Cc1c2ccc(N(C)c3ccnc(Nc4cccc(S(N)(=O)=O)c4)n3)cc2nn1Cc1ccccc1.Cl.Cl [GW787226] | 70 | 33 | 87 | 0 | 0 | 18 | 0 | 49 | 36 | 0 | – | – | – | – | – | – | – | – | – | – |
